Results from PubChem BioAssay AID1494157 (National Center for Advancing Translational Sciences (NCATS), 2020).
Results filed as inconclusive are left out. Activity calls are given as the source filed them. Calls come from the whole dose curve.

assay: Confirmatory qHTS for inhibitors of MERS-S pseudo-typed particle cell entry; details: MERS-S pseudotyped particle entry, luciferase reporter; series mostly up to 57.1 µM

| Compound | Potency |
| --- | --- |
| Oc1c(Cl)cc(Cl)c(Cl)c1Cc1c(O)c(Cl)cc(Cl)c1Cl | 0.857 µM (active) |
| c1ccc2c(c1)Sc1ccccc1N2CC1CN2CCC1CC2 (stereo not drawn) | 12.1 µM (active) |
| CCN1CCN(Cc2ccc(Nc3ncc(F)c(-c4cc(F)c5nc(C)n(C(C)C)c5c4)n3)nc2)CC1 | 0.482 µM (active) |
| CO[C@@]12[C@H](COC(N)=O)C3=C(C(=O)C(C)=C(N)C3=O)N1C[C@@H]1N[C@@H]12 | 0.961 µM (active) |
| N#CC(c1ccc(Cl)cc1)c1c(Cl)cc(-n2ncc(=O)[nH]c2=O)cc1Cl (stereo not drawn) | 7.64 µM (active) |
| COc1ccc2cc1Oc1ccc(cc1)C[C@H]1c3c(cc4c(c3Oc3cc5c(cc3OC)CCN(C)[C@@H]5C2)OCO4)CCN1C | 1.71 µM (active) |
| C[C@H]1[C@H](OC(=O)CCC(=O)O)O[C@@H]2O[C@@]3(C)CC[C@H]4[C@H](C)CC[C@@H]1[C@@]24OO3 | 0.857 µM (active) |
| Nc1ccn([C@@H]2O[C@H](CO)[C@@H](O)C2(F)F)c(=O)n1 | 0.215 µM (active) |
| Cc1nn(C)c2c1C(c1ccccc1F)=NCC(=O)N2C | 10.8 µM (active) |
| CN1CCCCC1CCN1c2ccccc2Sc2ccc(S(C)=O)cc21 (stereo not drawn) | 17.1 µM (active) |
| CCCCCCOC(=O)NC(=N)c1ccc(NCc2nc3cc(C(=O)N(CCC(=O)OCC)c4ccccn4)ccc3n2C)cc1 | 19.2 µM (active) |
| C=CC1(C)CC(=O)C2(O)C(C)(O1)C(OC(C)=O)C(OC(=O)CCN(C)C)C1C(C)(C)CCC(O)C12C (stereo not drawn) | inactive |
| CNCCCC12CCC(c3ccccc31)c1ccccc12 | 21.5 µM (active) |
| CN1CCC[C@@H]1CCO[C@](C)(c1ccccc1)c1ccc(Cl)cc1 | 7.64 µM (active) |
| CC(C)(C)c1ccc(C(=O)CCCN2CCC(OC(c3ccccc3)c3ccccc3)CC2)cc1 | 3.41 µM (active) |
| O=c1[nH]c(=O)n([C@H]2C[C@H](O)[C@@H](CO)O2)cc1C(F)(F)F | 6.81 µM (active) |
| COc1cc2c(cc1Cc1cccc(Cl)c1F)c(=O)c(C(=O)O)cn2[C@H](CO)C(C)C | 0.304 µM (active) |
| COc1cc([C@@H]2c3cc4c(cc3C(O[C@@H]3O[C@@H]5CO[C@@H](c6cccs6)OC5[C@H](O)[C@H]3O)C3COC(=O)[C@@H]32)OCO4)cc(OC)c1O (stereo partly drawn) | 0.271 µM (active) |
| O=c1c(C2CC(c3ccc(-c4ccc(Br)cc4)cc3)Cc3ccccc32)c(O)sc2ccccc12 (stereo not drawn) | 9.61 µM (active) |
| CNC(=O)c1cc(Oc2ccc(NC(=O)Nc3ccc(Cl)c(C(F)(F)F)c3)c(F)c2)ccn1 | 15.2 µM (active) |
| CN(C)CCC=C1c2ccccc2C(C)(C)c2ccccc21 | 15.2 µM (active) |
| COc1cccc2c1C(=O)c1c(O)c3c(c(O)c1C2=O)C[C@@](O)(C(=O)CO)CC3OC1CC(N2CCOC(OC)C2)C(O)C(C)O1 (stereo partly drawn) | 0.215 µM (active) |
| CC(=O)OCC1=C(C(=O)O)N2C(=O)[C@@H](NC(=O)Cc3cccs3)[C@H]2SC1 | inactive |
| CCN(CC)Cc1cc(Nc2ccnc3cc(Cl)ccc23)ccc1O | 9.61 µM (active) |
| CCCCN=C(N)N=C(N)N | inactive |
| COc1cc2nccc(Oc3ccc(NC(=O)C4(C(=O)Nc5ccc(F)cc5)CC4)cc3)c2cc1OC | 12.1 µM (active) |
| C=C(C)[C@H]1Cc2c(ccc3c2O[C@@H]2COc4cc(OC)c(OC)cc4[C@@H]2C3=O)O1 | 0.0136 µM (active) |
| CN(C)[C@@H](CCOc1cccc2ccccc12)c1ccccc1 | 12.1 µM (active) |
